RE007 growth inh: qHTS Assay for Inhibitors of the HIV-1 protein Vpr. S. pombe RE007 Vpr strain, BacTiter-Glo ATP luminescence, 24 h. Potency, µM (doses to about 92.2 µM), for inactives: at the top dose activity change, negative = less growth, actives largely listed as inhibitors. 0.21% of 360,000 active. AID 651644, 2012; active = well fitted falling curve with a large enough effect; inconclusive = small, poorly fitted or top-dose-only effect; inactive = no such curve, though single readings can be large or run the other way; note: potency is the fitted concentration of half-maximal effect; % is set by controls: 0 for no effect and ±100 for the full control effect; nearly all actives have a fitted effect of over 50% in size
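Fission yeast strain RE007, carrying one chromosomally integrated HIV-1 vpr copy, was seeded at OD 0.01 in PMG+AL medium with 23 nL pinned compound. After 24 h at 30 °C and 99% humidity, viability was read by BacTiter-Glo luminescence.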
NS1 function inh: qHTS Assay for Inhibitors of Influenza NS1 Protein Function | Potency, µM (highest dose often 46.1 µM), for inactives: at the highest dose activity, positive = more growth | 0.4% of 270,000 active | AID 2326, 2010; calls by dose curve; note: potency is the fitted concentration of half-maximal effect; actives are rising curves; nearly all actives have a fitted effect of over 50% in size
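S. cerevisiae expressing influenza A NS1, grown in glucose, washed, then diluted 1:100 into pH 6.0 -URA galactose medium with 23 nl compound. Growth recovery read as OD600; NS1-free strain serves as control.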
Sm TGR block: qHTS Assay for the Inhibitors of Schistosoma Mansoni Peroxiredoxins. Schistosoma mansoni thioredoxin glutathione reductase (TGR), Q962Y6. purified TGR, DTNB reduction, TNB absorbance 405 nm. Potency, µM (series often up to 114 µM), without a hit: at the top dose activity change, negative = inhibition, hits mostly inhibitors. 3% of 360,000 active; note: potency is the fitted concentration of half-maximal effect; % is set by controls: 0 for no effect and ±100 for the full control effect; nearly all actives have a fitted effect of over 60% in size
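TGR 20 nM + NADPH 100 uM (dispensed conc.), cpd preinc 15 min RT; start with NADPH (500 uM addition) then DTNB (15 mM addition). Kinetic TNB absorbance, 405 nm filter. Four-parameter Hill fit across titration.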
TbPYK inhibitor: qHTS of Trypanosoma Brucei Inhibitors; Potency, µM (top dose mostly 76.8 µM), inactives show at the highest dose activity, negative = inhibition, most hits filed as inhibitors; 0.12% of 410,000 active; TbPYK enzyme, Kinase-Glo Plus ATP luminescence, 45 min; note: potency is the fitted concentration of half-maximal effect; % is set by controls: 0 for no effect and ±100 for the full control effect; nearly all actives have a fitted effect of over 50% in size
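In this concentration-response screen, enzyme-free wells defined baseline while DMSO plates tracked drift. Each reaction combined TbPYK, substrate, compound and 130 uM ADP for 45 min at room temperature. Kinase-Glo Plus luminescence gave the signal.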
LmPK inh: qHTS Assay for Inhibitors of Leishmania Mexicana Pyruvate Kinase (LmPK); 0.37% of 290,000 active; purified LmPK, Kinase-Glo ATP luminescence, 1 h; Potency, µM (series often up to 57.5 µM), for inactives: at the highest dose activity change, negative = inhibition, hits mostly inhibitors; Q27686; note: potency is the fitted concentration of half-maximal effect; % is set by controls: 0 for no effect and ±100 for the full control effect
Target sequence (Q27686 whole entry, looked up): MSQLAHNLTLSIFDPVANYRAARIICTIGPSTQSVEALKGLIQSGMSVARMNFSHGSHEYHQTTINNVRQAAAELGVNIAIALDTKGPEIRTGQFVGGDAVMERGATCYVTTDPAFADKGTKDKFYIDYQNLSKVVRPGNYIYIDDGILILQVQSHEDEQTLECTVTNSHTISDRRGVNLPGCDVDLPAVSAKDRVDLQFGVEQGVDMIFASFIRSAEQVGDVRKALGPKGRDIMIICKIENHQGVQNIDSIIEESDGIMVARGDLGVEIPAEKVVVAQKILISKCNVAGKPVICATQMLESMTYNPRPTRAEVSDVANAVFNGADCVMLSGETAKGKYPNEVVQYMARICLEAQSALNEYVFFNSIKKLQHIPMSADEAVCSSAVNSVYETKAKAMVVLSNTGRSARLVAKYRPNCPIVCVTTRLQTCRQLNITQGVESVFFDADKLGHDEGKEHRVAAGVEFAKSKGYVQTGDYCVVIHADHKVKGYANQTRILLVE
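Screened at intermediate enzyme activity to detect both inhibitors and activators: LmPK at 0.1 nM, with a 0.5 nM enzyme column as activation reference. PEP 0.5 mM, ADP 0.1 mM; ATP detected by luminescence after 1 h.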
SARS PLpro yeast-1: qHTS of Yeast-based Assay for SARS-CoV PLP; S. cerevisiae expressing SARS-CoV PLpro, growth rescue; Potency, µM (doses to about 32.9 µM), for the others: at the highest dose activity, positive = growth rescue, actives largely listed as activators; 0.19% of 330,000 active; AID 485353, 2010; calls by dose curve; note: potency is the fitted concentration of half-maximal effect; 0% is about no effect; nearly all actives have a fitted effect of over 55% in size
SARS PLpro yeast-2: qHTS of Yeast-based Assay for SARS-CoV PLP: Hit Validation; shares compounds with SARS PLpro yeast-1; yeast expressing SARS-CoV PLpro, growth phenotype rescue; calls only; 19% of 1,000 active; AID 652038, 2013; call rule not given here
The depositor's hits bear a star; i = inactive; ? = inconclusive; · = no result shown; + = active, no number; [ ] = remark or other dose. Rows were chosen to be rich in hits. Some 3.3% of all compounds tested hit in one or more screens of this group. Unless noted, calls come from the whole dose curve; as a rule, active = well fitted curve in the direction sought with a large enough effect; inconclusive = small, poorly fitted or top-dose-only effect, or another doubt; inactive = no such curve, though single readings can be large; an effect the other way counts as inactive or inconclusive.

SMILES | RE007 growth inh | NS1 function inh | Sm TGR block | TbPYK inhibitor | LmPK inh | SARS PLpro yeast-1 | SARS PLpro yeast-2
Cc1ccc(C)c(N2CCN(C(=O)C3CCCN(S(=O)(=O)c4c(C)[nH]c(=O)[nH]c4=O)C3)CC2)c1 (configuration not stated) | -2% | -1% | 4% | -2% | 5% | 10µM* | i
O=C(O)[C@H]1[O][Sb][O][C@@H](C(=O)O)C1O (some centres not stated) | · | -13% | · | · | · | · | ·
Cc1sc2ncn(CC(=O)Nc3cccc(C(F)(F)F)c3)c(=O)c2c1S(=O)(=O)N1CCN(C)CC1 | · | · | 7% | 0% | · | · | ·
COCc1ccc(-c2ccc3c(c2)c(C#Cc2ccsc2)c(-c2cc(OC)cc(OC)c2)n3C)cc1 | -4% | · | -2% | 2% | · | 7% | ·
Cc1ccc(CNC(=O)c2ccc(N3CCCC3)c(NC(=O)Nc3ccc(F)c(Cl)c3)c2)cc1 | · | · | -1% | -21% | · | · | ·
O=C1CC(N2CCN(c3ccccc3)CC2)C(=O)N1c1ccc(Cl)cc1 (configuration not stated) | -5% | 4% | ? | 3% | 8% | -23% | ·
C=C1/C(=C/C=C2\CCCC3(C)[C@@H]([C@H](C)/C=C/C=C/C(O)(CC)CC)CC[C@@H]23)C[C@@H](O)C[C@@H]1O (some centres not stated) | · | · | · | -1% | · | · | ·
CCc1sc(N)nc1-c1ccccc1 | -9% | -12% | -1% | -7% | -3% | ? | i
Cc1cccc(NC(=O)c2cccc(N3C(=O)C4C5C=CC(C6CC56)C4C3=O)c2)c1 (configuration not stated) | 4% | 4% | -21% | -2% | 6% | 1% | ·
CCCCc1ccc(NC(=S)NN2CCOCC2)cc1 | 9% | 25% | -21% | -2% | 3% | 10µM* | +
O=C(NCCc1ccc(F)cc1)C(=O)NCC(c1ccco1)S(=O)(=O)c1ccccc1 (configuration not stated) | · | · | -23% | -6%[15.4 µM] | · | · | ·
CCOC(=O)[C@]12CCCC=C1N(CCC1=CCCCC1)C(=O)[C@H](CC(=O)N1CCC(c3ccccc3)CC1)C2 | -3% | · | · | · | · | · | ·
S=C(NCCc1ccccc1)Nc1ccccn1 | -19% | -2% | ? | ? | -1% | 5.6µM* | +
CN(CC(=O)Nn1cnnc1)S(=O)(=O)c1ccc(Br)cc1 | -4% | -46% | 7% | 4% | 0% | 3.5µM* | i
COc1cc(C2C=C(C(=O)O)Nc3ncnn32)ccc1O (configuration not stated) | · | · | 2% | 4% | · | · | ·
Cc1nc2cc(-c3cccc(F)c3)nn2c(C)c1CCC(=O)Nc1ccccc1C(N)=O | · | · | 4% | 1% | · | · | ·
O=C(N/N=C/c1c(O)n(-c2ccccc2Cl)c(=O)c2ccccc12)c1cccnc1 | 8% | · | -22% | 5% | 4% | 5.6µM* | i
O=C1c2ccccc2C(O)(O)[C@@]1(O)[C@]1(O)C(=O)c2ccccc2C1(O)O | · | -3% | · | · | · | · | ·
O=c1[nH]c(C2C3CC4CC(C3)CC2C4)nc2ccccc12 (configuration not stated) | -16% | 0% | -14% | -2% | -4% | 2.8µM* | i
CCC1(c2ccccc2)NC(=S)N(c2cccc(C)c2C)N1 (configuration not stated) | -5% | 6% | -8% | ? | -5% | 3.2µM* | ?
COc1ccc(-c2c/c(=N\c3nc(-c4ccccc4)c(C)s3)c3ccccc3o2)cc1O | 4% | -8% | -9% | -2% | 1% | ? | +
COc1ccc(S(=O)(=O)N2CCC(C(=O)N[C@H](C(=O)N3CCCC3)C(C)C)CC2)cc1 | -5% | -5% | -3% | -12% | 2% | -3% | ·
CCn1cc(C(=O)O)c(=O)c2cc(F)c(N3CCN(S(=O)(=O)c4ccc(NC(=O)OC)cc4)CC3)cc21 | · | ? | 1% | -1% | 6% | ? | i
CN(Cc1cccc2ccccc12)Cc1cccc2ccccc12 | · | -7% | · | · | · | · | ·
COc1ccc(CCNC(=O)c2cc3c(s2)-c2c(C)cccc2OC3)c(OC)c1 | · | · | 6% | 3% | · | · | ·

Compound activity deposited in PubChem by National Center for Advancing Translational Sciences (NCATS).
